In PubChem BioAssay AID1159580 (chemical genetic matrix, 2015):
“And” between values parts separate entries of the source, which are not always exact repeats. Identical values can stand only once. The campaign covered roughly 5,500 compounds. About 2,000 (36%) were called active. About 18% were inconclusive and are not listed. No stated cut-off is given here; in the data, active means normalized growth mostly below about 0.91 (no sharp cut-off); inconclusive means no clear call, values can overlap the other calls; inactive means mostly above about 0.92. The list shows a part of the results.

Experiment: chemical genetic growth profiling, strain panel (AID 1159580);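 further: tested at 20 µM; growth read once vehicle control cultures reached saturation at 30 °C; 1 = growth at the plate median or of vehicle wells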
Settings: growth OD

Measured: normalized growth

CC(C)=CCCC1(C)C=Cc2c(O)c3c(c(CC=C(C)C)c2O1)OC12C(CC4CC1C(C)(C)OC2(C/C=C(/C)C(=O)O)C4O)C3=O (configuration not stated)
inactive: S. cerevisiae deletion strains, locus YAL013W, strain DEP1, stronger effect = lower value 1.01 | S. cerevisiae deletion strains, locus YBR021W, strain FUR4, stronger effect = lower value 1.07 | S. cerevisiae deletion strains, locus YBR229C, strain ROT2, stronger effect = lower value 0.959 | S. cerevisiae deletion strains, locus YCL029C, strain bik1, stronger effect = lower value 0.994 | S. cerevisiae deletion strains, locus YDL035C, strain GPR1, stronger effect = lower value 0.961 | S. cerevisiae deletion strains, locus YDL074C, strain BRE1, stronger effect = lower value 1.01 | S. cerevisiae deletion strains, locus YDL101C, strain DUN1, stronger effect = lower value 0.978 | S. cerevisiae deletion strains, locus YDL185W, strain tfp1, stronger effect = lower value 0.997 | S. cerevisiae deletion strains, locus YDL192W, strain arf1, stronger effect = lower value 0.947 | S. cerevisiae deletion strains, locus YDR101C, strain arx1, stronger effect = lower value 0.96 | S. cerevisiae deletion strains, locus YDR162C, strain NBP2, stronger effect = lower value 0.851 | S. cerevisiae deletion strains, locus YDR318W, strain mcm21, stronger effect = lower value 0.988 | S. cerevisiae deletion strains, locus YDR388W, stronger effect = lower value 0.99 | S. cerevisiae deletion strains, locus YDR502C, strain sam2, stronger effect = lower value 1.02 | S. cerevisiae deletion strains, locus YEL061C, strain CIN8, stronger effect = lower value 0.989 | S. cerevisiae deletion strains, locus YER110C, stronger effect = lower value 0.981 | S. cerevisiae deletion strains, locus YER155C, strain BEM2, stronger effect = lower value 1.04 | S. cerevisiae deletion strains, locus YER167W, strain BCK2, stronger effect = lower value 1.01 | S. cerevisiae deletion strains, locus YGL078C, strain dbp3, stronger effect = lower value 1.01 | S. cerevisiae deletion strains, locus YGL086W, strain mad1, stronger effect = lower value 0.993 | S. cerevisiae deletion strains, locus YGL248W, strain PDE1, stronger effect = lower value 0.994 | S. cerevisiae deletion strains, locus YGR135W, strain pre9, stronger effect = lower value 1.06 | S. cerevisiae deletion strains, locus YGR229C, strain SMI1, stronger effect = lower value 0.988 | S. cerevisiae deletion strains, locus YGR252W, strain gcn5, stronger effect = lower value 1.17 | S. cerevisiae deletion strains, locus YHR030C, strain SLT2, stronger effect = lower value 1.01 and 0.984 | S. cerevisiae deletion strains, locus YHR079C, strain IRE1 (second series), stronger effect = lower value 0.981 | S. cerevisiae deletion strains, locus YHR079C, strain IRE1, stronger effect = lower value 0.985 | S. cerevisiae deletion strains, locus YHR094C, strain hxt1, stronger effect = lower value 1 | S. cerevisiae deletion strains, locus YHR129C, strain ARP1, stronger effect = lower value 1.02 | S. cerevisiae deletion strains, locus YHR200W, strain rpn10, stronger effect = lower value 1.01 | S. cerevisiae deletion strains, locus YIL066C, strain RNR3, stronger effect = lower value 0.97 | S. cerevisiae deletion strains, locus YIL073C, strain SPO22, stronger effect = lower value 1.07 | S. cerevisiae deletion strains, locus YIL125W, strain kgd1, stronger effect = lower value 0.992 | S. cerevisiae deletion strains, locus YIR030C, strain dcg1, stronger effect = lower value 0.997 | S. cerevisiae deletion strains, locus YJL095W, strain BCK1, stronger effect = lower value 0.884 and 1.01 | S. cerevisiae deletion strains, locus YJL134W, strain LCB3, stronger effect = lower value 0.993 | S. cerevisiae deletion strains, locus YJL168C, strain set2, stronger effect = lower value 0.995 | S. cerevisiae deletion strains, locus YJL187C, strain SWE1 (second series), stronger effect = lower value 0.972 | S. cerevisiae deletion strains, locus YJR066W, strain TOR1, stronger effect = lower value 0.935 | S. cerevisiae deletion strains, locus YKL009W, strain mrt4, stronger effect = lower value 1.02 | S. cerevisiae deletion strains, locus YKL068W, stronger effect = lower value 0.996 | S. cerevisiae deletion strains, locus YKL085W, strain MDH1 (second series), stronger effect = lower value 1.02 | S. cerevisiae deletion strains, locus YKL085W, strain MDH1, stronger effect = lower value 1.02 | S. cerevisiae deletion strains, locus YKL190W, strain CNB1, stronger effect = lower value 0.988 | S. cerevisiae deletion strains, locus YKR001C, strain vps1, stronger effect = lower value 0.961 | S. cerevisiae deletion strains, locus YLR039C, strain RIC1, stronger effect = lower value 0.774 | S. cerevisiae deletion strains, locus YLR058C, strain SHM2, stronger effect = lower value 0.98 | S. cerevisiae deletion strains, locus YLR102C, strain apc9, stronger effect = lower value 1.01 | S. cerevisiae deletion strains, locus YLR113W, strain HOG1, stronger effect = lower value 0.92 | S. cerevisiae deletion strains, locus YLR268W, strain sec22, stronger effect = lower value 0.93 | S. cerevisiae deletion strains, locus YLR330W, strain CHS5, stronger effect = lower value 1.01 | S. cerevisiae deletion strains, locus YLR342W, strain FKS1 (second series), stronger effect = lower value 0.96 | S. cerevisiae deletion strains, locus YLR371W, strain rom2, stronger effect = lower value 1.03 | S. cerevisiae deletion strains, locus YLR418C, strain cdc73, stronger effect = lower value 0.936 | S. cerevisiae deletion strains, locus YML016C, strain PPZ1, stronger effect = lower value 0.987 | S. cerevisiae deletion strains, locus YML032C, strain rad52, stronger effect = lower value 0.978 | S. cerevisiae deletion strains, locus YML124C, strain tub3, stronger effect = lower value 1.01 | S. cerevisiae deletion strains, locus YMR078C, strain ctf18, stronger effect = lower value 0.997 | S. cerevisiae deletion strains, locus YMR223W, strain ubp8, stronger effect = lower value 0.991 | S. cerevisiae deletion strains, locus YMR307W, strain GAS1, stronger effect = lower value 0.95 | S. cerevisiae deletion strains, locus YNL067W, strain RPL9B, stronger effect = lower value 0.996 | S. cerevisiae deletion strains, locus YNL128W, strain TEP1, stronger effect = lower value 0.967 | S. cerevisiae deletion strains, locus YNL153C, strain GIM3, stronger effect = lower value 1.04 | S. cerevisiae deletion strains, locus YNL183C, strain NPR1, stronger effect = lower value 0.936 | S. cerevisiae deletion strains, locus YNL233W, strain BNI4, stronger effect = lower value 1.06 | S. cerevisiae deletion strains, locus YNL250W, strain rad50, stronger effect = lower value 0.993 | S. cerevisiae deletion strains, locus YNL271C, strain bni1, stronger effect = lower value 0.99 | S. cerevisiae deletion strains, locus YNL298W, strain CLA4, stronger effect = lower value 0.986 | S. cerevisiae deletion strains, locus YNL307C, strain MCK1, stronger effect = lower value 0.942 | S. cerevisiae deletion strains, locus YNL322C, strain KRE1, stronger effect = lower value 1 | S. cerevisiae deletion strains, locus YNR052C, strain pop2, stronger effect = lower value 1 | S. cerevisiae deletion strains, locus YOL012C, strain htz1 1.58 | S. cerevisiae deletion strains, locus YOL147C, strain pex11, stronger effect = lower value 1 | S. cerevisiae deletion strains, locus YOR061W, strain CKA2, stronger effect = lower value 0.967 | S. cerevisiae deletion strains, locus YOR069W, strain VPS5, stronger effect = lower value 0.988 | S. cerevisiae deletion strains, locus YOR136W, strain idh2, stronger effect = lower value 1.01 | S. cerevisiae deletion strains, locus YOR144C, strain elg1, stronger effect = lower value 1 | S. cerevisiae deletion strains, locus YOR184W, strain ser1, stronger effect = lower value 0.903 | S. cerevisiae deletion strains, locus YOR231W, strain MKK1, stronger effect = lower value 0.963 | S. cerevisiae deletion strains, locus YOR316C, strain cot1, stronger effect = lower value 0.994 | S. cerevisiae deletion strains, locus YPL256C, strain CLN2, stronger effect = lower value 0.957 | S. cerevisiae deletion strains, locus YPR119W, strain clb2, stronger effect = lower value 0.994 | S. cerevisiae deletion strains, locus YPR141C, strain kar3, stronger effect = lower value 0.991 | S. cerevisiae deletion strains, locus YPR163C, strain tif3, stronger effect = lower value 0.967 | S. cerevisiae deletion strains, locus YPR167C, strain met16, stronger effect = lower value 1.02 | S. cerevisiae deletion strains, strain wtn01, stronger effect = lower value 0.972 | S. cerevisiae strains, strain wild type, stronger effect = lower value 0.968
